Where “and” joins values, the source holds several entries; their conditions need not be identical. Equal values may be shown once. Calls of active or inactive are those of the source. No rule for the calls is given here.
molecular target: Serine/threonine-protein kinase PLK1 (Homo sapiens) (UniProt P53350); assay: Plk1 polo box domain binding inhibitors, SAR follow-up, biochemical, fluorescence polarization, purchased analogs (AID 1053); conditions: Plk1 PBD fluorescence polarization peptide binding; at 20 µM; hits give high values
Sequence (P53350 whole entry, looked up, the tested form may be a part): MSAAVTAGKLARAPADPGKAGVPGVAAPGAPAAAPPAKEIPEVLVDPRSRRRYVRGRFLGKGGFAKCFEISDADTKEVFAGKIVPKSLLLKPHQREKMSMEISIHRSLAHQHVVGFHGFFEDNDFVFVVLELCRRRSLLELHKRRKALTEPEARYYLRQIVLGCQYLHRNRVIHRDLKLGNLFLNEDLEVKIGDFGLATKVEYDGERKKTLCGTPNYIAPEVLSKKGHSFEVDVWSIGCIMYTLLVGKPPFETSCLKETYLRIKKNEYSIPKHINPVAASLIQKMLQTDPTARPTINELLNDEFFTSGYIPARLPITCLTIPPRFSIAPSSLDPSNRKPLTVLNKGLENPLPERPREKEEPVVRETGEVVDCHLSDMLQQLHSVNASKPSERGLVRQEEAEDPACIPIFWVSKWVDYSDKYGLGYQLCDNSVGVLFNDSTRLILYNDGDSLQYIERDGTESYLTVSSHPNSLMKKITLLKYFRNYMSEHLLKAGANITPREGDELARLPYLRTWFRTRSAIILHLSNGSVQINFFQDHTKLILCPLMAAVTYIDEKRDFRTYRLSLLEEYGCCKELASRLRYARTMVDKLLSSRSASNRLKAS

inhibition, inactive:
Cn1nc(-c2ccc(F)cc2)nc2c(=O)n(C)c(=O)nc1-2 3.86%
CCOc1cc(-c2nnc3[nH]c(=O)n(C)c(=O)c3n2)ccc1OC(C)C 15.8%
Cn1nc(-c2ccc(C(F)(F)F)cc2)nc2c(=O)n(C)c(=O)nc1-2 13.6% and 30.2%
CCOC(=O)c1ccc(NC(=O)C2CCC(C(C)(C)C)CC2)cc1 (centres undefined) 8.43%
CC(=O)N(CN1C(=O)c2ccc([N+](=O)[O-])cc2C1=O)c1ccc(Oc2ccccc2)cc1 -28.5%
Cn1c(=O)[nH]c2nnc(-c3ccc([N+](=O)[O-])cc3)nc2c1=O -49.9%
CC(=O)N(/N=C1\Sc2ccccc2C1=O)c1ccccc1C 17.5%
COc1ccc(-c2nnc3[nH]c(=O)n(C)c(=O)c3n2)cc1 -45.9% and -39.6%
Cc1cc(-n2c(C)cc(C=C3C(=O)NC(=O)NC3=O)c2C)ccc1I -48.2%
CC(=O)N(/C=C1\Sc2ccccc2C1=O)c1ccc(I)cc1 -16.1%
Cc1ccccc1-c1nc2c(=O)n(C)c(=O)nc-2n(C)n1 36.2% and 24.8%
CC(=O)N(/N=C1\Sc2ccccc2C1=O)c1cccc(Br)c1 20.2%
CCOC(=O)c1ccc(N=Cc2c(O)n(Cc3ccccc3Cl)c(=O)[nH]c2=O)cc1 -73.2%
COc1ccc(N(/N=C2\Sc3ccccc3C2=O)C(C)=O)cc1 30.5%
